Most compounds without a hit are left out; they make up all but 2.4% or so of the library.
PfM18AAP inh-1 = PfM18AAP inhibitors, malaria aminopeptidase, primary screen, biochemical, QFRET, recombinant enzyme | H-Glu-NHMec fluorogenic cleavage | inhibition, % at 7.35 µM | actives 1.2% (n = 290,000) | AID 1822, 2009;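 active means inhibition above the campaign mean inhibition over all tested compounds plus 3 SD, cut at about 28% in these data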;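 further: 0% = plate median of test compound wells and 100% = 2 mM ZnCl2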
PERK inhibitor = block of dimerizer-induced PERK translation repression, primary screen, PERK inhibitor project, CHO PERK-DD cells, SEAP luminescence, HTS. CHO PERK-DD fusion, SEAP luminescence translation reporter. inhibition, % at 5.6 µM. actives 0.17% (n = 220,000);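 active means inhibition above the mean inhibition of all tested compounds plus 3 SD, set separately per screening campaign, cut at about 2.9% in these data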;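 further: PERK kinase domain activated by AP20187 dimerizer at 100 nM; 0% = DMSO with dimerizer and 100% = rapamycin at 8.4 µM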
eIF4E 4G PPI = eIF4E–eIF4G protein interaction inhibitors, primary screen, biochemical, uHTS, TR-FRET, eIF4GI fragment; Eukaryotic translation initiation factor 4E (Mus musculus) + Eukaryotic translation …; TR-FRET eIF4E-eIF4GI(517-606) binding, 2 h; inhibition, % at 21.7 µM; actives 0.37% (n = 220,000); AID 782, 2007;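 active means inhibition above about 30%, limit read from the data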;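 further: 0% = full FRET control wells and 100% = background wells lacking eIF4GI fragment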
PABP1 MLLE inh = inhibitors of PABP1 MLLE–PAM2 peptide binding, primary screen, biochemical, fluorescence polarization, FITC-PAM2, GST-MLLE; Polyadenylate-binding protein 1 (Homo sapiens), P11940; inhibition, % at 20 µM; actives 0.36% (n = 360,000); AID 588489, 2011; in the data active means inhibition above about 35%, passing the limit was not always enough;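 further: plate controls were DMSO wells with GST-MLLE for no effect and wells lacking GST-MLLE protein for full effect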
eIF4H FP inh = human eIF4H binding inhibitors, primary screen, translation initiation inhibitor project, biochemical, uHTS, fluorescence polarization. eIF4H fluorescence polarization binding assay. inhibition, % at 35 µM. actives 0.94% (n = 290,000);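 further: calls also rest on retests at 20 µM and on dose response follow-up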
PABP polyA inh = PABP poly(A) RNA binding inhibitors, primary screen, biochemical, fluorescence polarization, uHTS | inhibition, % at 35 µM | Polyadenylate-binding protein 1 (Homo sapiens), P11940 | actives 1% (n = 290,000);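 further: calls also rest on retests at 20 µM and on dose response follow-up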
PfM18AAP inh-2 = PfM18AAP inhibitors, malaria aminopeptidase, confirmation, biochemical, QFRET, recombinant enzyme, triplicate; shares compounds with PfM18AAP inh-1; H-Glu-NHMec fluorogenic cleavage; inhibition, % at 7.35 µM; actives 28% (n = 2,400);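 active means mean inhibition over replicate wells above the hit cutoff set for the earlier primary screen, cut at about 29% in these data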;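 further: 0% = median of test compound wells and 100% = 2 mM ZnCl2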
CTSL1 counter = cathepsin L1 inhibitors, retest, confirmation, counter-screen for PFM18AAP inhibitor project, biochemical, QFRET, triplicate. 2,400 tested, under 10 active. purified cathepsin L1, Z-Leu-Arg-MCA fluorescence. shares compounds with PfM18AAP inh-1. inhibition, % at 5.96 µM;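 active means average inhibition across replicates above the hit cutoff set in the earlier primary screen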;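 further: 0% = median of test compound wells and 100% = Z-Phe-Ala-diazomethylketone 1 µM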
Target sequence (P07711 whole entry, looked up): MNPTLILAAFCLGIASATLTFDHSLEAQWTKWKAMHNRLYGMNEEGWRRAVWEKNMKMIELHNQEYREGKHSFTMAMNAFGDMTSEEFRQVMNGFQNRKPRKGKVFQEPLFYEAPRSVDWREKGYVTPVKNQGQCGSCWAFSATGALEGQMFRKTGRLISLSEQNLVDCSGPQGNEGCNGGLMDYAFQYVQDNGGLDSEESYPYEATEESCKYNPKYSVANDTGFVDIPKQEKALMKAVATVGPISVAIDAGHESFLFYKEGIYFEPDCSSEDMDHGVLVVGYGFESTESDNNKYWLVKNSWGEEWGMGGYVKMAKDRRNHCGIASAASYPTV
Active calls of the source: *; ! = not active in a repeat; [ ] = another dose, or the depositor's remark. Unless noted, how the calls were made is not given here.

What do the screens show for `CNC(=S)NNC(=O)c1cn(C)nc1C`?
PfM18AAP inh-1: 32*; PERK inhibitor: 1; eIF4E 4G PPI: -4; PABP1 MLLE inh: -11; eIF4H FP inh: -4; PABP polyA inh: -1; PfM18AAP inh-2: 19; CTSL1 counter: -4

What do the screens show for `O=[N+]([O-])c1cc(Br)c(O)c(/C=N/Nc2nnnn2-c2cccc3ccccc23)c1`?
PfM18AAP inh-1: 38*; PERK inhibitor: 1; eIF4E 4G PPI: 44*[fluorescence artefact?]; PABP1 MLLE inh: -16; eIF4H FP inh: 49; PABP polyA inh: 17; PfM18AAP inh-2: -5; CTSL1 counter: -7

Results for O=C1Nc2ccccc2/C1=N\N=C\c1ccc(O)c(O)c1 ?
PfM18AAP inh-1: 48*; PERK inhibitor: -1; eIF4E 4G PPI: -1; PABP1 MLLE inh: -5; eIF4H FP inh: 18; PABP polyA inh: 8; PfM18AAP inh-2: 47*; CTSL1 counter: 11

What do the screens show for `Cc1cccc(OCC(=O)NCC(C)(C)N2CCOCC2)c1`?
PABP1 MLLE inh: -7

How did CCOc1cc(/C=C2\COc3ccccc3C2=O)cc(Br)c1OCC(=O)N(C)C do in these assays?
PfM18AAP inh-1: -2; PABP1 MLLE inh: -4; eIF4H FP inh: -9; PABP polyA inh: -4

What do the screens show for `CNS(=O)(=O)c1cccc(C(=O)OCc2cc(=O)n3cc(Br)ccc3n2)c1`?
PfM18AAP inh-1: 4; PERK inhibitor: 0; eIF4E 4G PPI: 15; PABP1 MLLE inh: -4; eIF4H FP inh: 17; PABP polyA inh: 4

How did CCOc1ccc(NC(=O)C2CCC(C)(C(=O)O)C2(C)C)cc1 (centres undefined) do in these assays?
PfM18AAP inh-1: -17; PERK inhibitor: 0; eIF4E 4G PPI: 0; PABP1 MLLE inh: -5; eIF4H FP inh: 130*; PABP polyA inh: inconclusive

Results for COc1cc(/C=c2\sc3nc(=O)c(-c4ccccc4)nn3c2=O)ccc1OCCC(C)C ?
PfM18AAP inh-1: -4; PERK inhibitor: 0; eIF4E 4G PPI: -2; PABP1 MLLE inh: 52; eIF4H FP inh: 10; PABP polyA inh: 0

Results for CC(=O)N(c1ccc2oc(=O)sc2c1)S(=O)(=O)c1ccc(C(=O)O)cc1 ?
PfM18AAP inh-1: 46*; PABP1 MLLE inh: 35; eIF4H FP inh: 12; PABP polyA inh: 12; PfM18AAP inh-2: 8; CTSL1 counter: -3

What do the screens show for `Cc1ccc2[nH]c3c(c2c1)CCC3=O`?
PfM18AAP inh-1: 2; PERK inhibitor: 0; eIF4E 4G PPI: 1; PABP1 MLLE inh: 2; eIF4H FP inh: -12; PABP polyA inh: -12

Results for CC(C)=CCOc1ccc2ccc(=O)oc2c1 ?
PfM18AAP inh-1: 10; PERK inhibitor: 1; eIF4E 4G PPI: 3; PABP1 MLLE inh: -7; eIF4H FP inh: -2; PABP polyA inh: 7

What do the screens show for `CSC(=Nc1ccccc1)N=C(SCc1ccccc1)N(C)C`?
PABP1 MLLE inh: -54

What do the screens show for `COc1ccc2c(c1)S/C(=C\C(=O)c1ccncc1)N2C`?
PfM18AAP inh-1: 39*; PERK inhibitor: 0; eIF4E 4G PPI: -7; PABP1 MLLE inh: 16; eIF4H FP inh: -15; PABP polyA inh: 29; PfM18AAP inh-2: 27; CTSL1 counter: 6

How did Cc1ccc2c(c1)-c1c(ssc1=S)C(C)(C)N2C(=O)CSC1=NCCS1 do in these assays?
PfM18AAP inh-1: -6; PERK inhibitor: -1; eIF4E 4G PPI: -15; PABP1 MLLE inh: 32; eIF4H FP inh: -1; PABP polyA inh: -6

What do the screens show for `C/C(=N/O)c1ccc2c(c1)OCCOCCOc1cc(/C(C)=N/O)ccc1OCCOCCO2`?
PfM18AAP inh-1: 0; PERK inhibitor: -1; eIF4E 4G PPI: 1; PABP1 MLLE inh: 1; eIF4H FP inh: -4; PABP polyA inh: -3

Results for Cc1cccc(NC(=O)CSc2nnc(CSc3nc(C)cc(C)n3)o2)c1 ?
PfM18AAP inh-1: 1; PERK inhibitor: 1; eIF4E 4G PPI: 0; PABP1 MLLE inh: -7; eIF4H FP inh: -1; PABP polyA inh: -1

Results for CC(/C=N/NC(=O)Cn1cnc2c1c(=O)n(C)c(=O)n2C)=C\c1ccco1 ?
PfM18AAP inh-1: 6; PERK inhibitor: 1; eIF4E 4G PPI: 3; PABP1 MLLE inh: -2; eIF4H FP inh: 10; PABP polyA inh: 12

How did CCNc1nc(NCC)nc(N/N=C/c2ccc(OC)cc2)n1 do in these assays?
PfM18AAP inh-1: -2; PERK inhibitor: 1; eIF4E 4G PPI: 1; PABP1 MLLE inh: 3; eIF4H FP inh: -10; PABP polyA inh: 0

What do the screens show for `Oc1ccc(/C=N/n2c(COc3ccccc3)n[nH]c2=S)c(O)c1`?
PfM18AAP inh-1: 33*; PABP1 MLLE inh: -1; eIF4H FP inh: 8; PABP polyA inh: 18; PfM18AAP inh-2: 12; CTSL1 counter: 3

Results for CN(C)c1ccc(/C=C/c2ccc3ccccc3n2)cc1 ?
PfM18AAP inh-1: -5; PERK inhibitor: 0; eIF4E 4G PPI: 7; PABP1 MLLE inh: -18; eIF4H FP inh: 109; PABP polyA inh: 67

Results for O=c1oc2ccccc2cc1-c1nnc(NCc2ccco2)s1 ?
PfM18AAP inh-1: 38*; PERK inhibitor: -2; eIF4E 4G PPI: -14; PABP1 MLLE inh: 8; eIF4H FP inh: 5; PABP polyA inh: 21; PfM18AAP inh-2: -38; CTSL1 counter: 4

What do the screens show for `COc1ccc(/C=N\NC(=O)c2cc(O)c(O)c(O)c2)cc1CN1CCN(c2ccc(F)cc2)CC1`?
PfM18AAP inh-1: 38*; PERK inhibitor: 0; eIF4E 4G PPI: 3; PABP1 MLLE inh: -2; eIF4H FP inh: -4; PABP polyA inh: 6; PfM18AAP inh-2: -13; CTSL1 counter: -1

Results for O=[N+]([O-])c1cc2c(cc1/C=N\NS(=O)(=O)c1ccccc1)OCO2 ?
PfM18AAP inh-1: 48*; PERK inhibitor: 2; eIF4E 4G PPI: -2; PABP1 MLLE inh: -7; eIF4H FP inh: 25; PABP polyA inh: 14; PfM18AAP inh-2: 4; CTSL1 counter: -5

How did O=C(NNc1ccc(Cl)cc1)c1cccs1 do in these assays?
PfM18AAP inh-1: 44*; PERK inhibitor: 0; eIF4E 4G PPI: 0; PABP1 MLLE inh: 23; eIF4H FP inh: -15; PABP polyA inh: 0; PfM18AAP inh-2: 25; CTSL1 counter: -1

Screening results deposited in PubChem BioAssay by several laboratories.
